Molecules are shown by their SMILES. This is part of a sample that, as a whole, favours compounds with a hit. Of some 83,000 tested, about 20% had one in any assay.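 96-well plates, one dose, 48 hours. Percent growth reported; active if below 10.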 Activity calls are given as the source filed them.

The first experiment concerns OVCAR-5 ovarian. Kind of experiment: NCI-60 one-dose screen, 48 h (100 = growth as untreated, 0 = no growth, -100 = all killed). The following applies: 10 µM unless noted.
`Nc1cc2nc3ccccc3sc-2cc1=O`: the growth is 94.2% (inactive).
As to `C#Cc1nc(Nc2cc(C)[nH]n2)c2ccccc2n1`, the growth is -28.5% (active).
In the case of `CCOC(=O)c1nc(Nc2cc(C)[nH]n2)c2ccccc2n1`, the growth was 103% (inactive).
Turning to `O=C(/C=C/c1ccc(Cl)cc1)/C=C/c1cc2ccccc2[nH]c1=O`, the growth is 128% (inactive).
`CCOC(=O)c1ccc2c(c1)nc(/C=C/c1ccc(Cl)cc1)n2-c1cc(C(C)(C)C)[nH]n1`: the growth is 110% (inactive).
Still for that read-out and setting: the value for `CC(=O)OCC(=O)C1CCC=CC1OC(C)=O` (configuration not stated) was 104% (inactive); that for `COc1cc(C2CC(=O)c3c(C)nn(-c4nc5ccccc5[nH]4)c3C2)cc(OC)c1OC` (configuration not stated) was 90.4% (inactive).
As for `CC1(C)OCC2OC3(C(=O)O)OC(C)(C)OC3C2O1` (configuration not stated), the growth is 106% (inactive).
The same measure, in the same setting: the figure for `COc1ccc(C(=O)c2sc3nc(-c4ccccc4OC)ccc3c2N)cc1OC` is 89.8% (inactive); for `COc1ccc(C(=O)c2sc3nc4c(cc3c2N)CCCC4)cc1OC` it is 86.9% (inactive); for `Cc1ccc2c(NCCCN(C)C)c3c(C)nn(C)c3nc2c1` it is 39.3% (inactive).
For the compound `Cc1ccc(NC(=O)c2sc3nc4c(cc3c2N)C(=O)CCC4)cc1C`, the growth is 32.6% (inactive).
For the compound `COc1c(C2CC(=O)Nc3c2cnn3Cc2ccco2)cc2c(c1OC)OCO2` (configuration not stated), the growth was 40.8% (inactive).
Regarding `Cc1ccn2c(-c3csc(Nc4cccc(O)c4)n3)c(C)nc2c1`, the growth was 38.5% (inactive).
On to `O=C1Nc2ccc(Br)cc2C12CC(c1ccccc1)=NN2` (configuration not stated), for which the growth was 82% (inactive).
Same read-out and setting: the value for `Cc1cc(Nc2nc(N3CCNCC3)nc3ccccc23)n[nH]1` was 89.6% (inactive).
Consider `CCc1ccccc1NC(=O)c1sc2nc3c(cc2c1N)C(=O)CCC3`, for which the growth is 33.5% (inactive).
Still for that read-out and setting: the figure for `CCOC(=O)N1CCN(c2nc(Nc3cc(C)[nH]n3)c3ccccc3n2)CC1` is 55.9% (inactive).
As to `CN1CCCCC1CCN1c2ccccc2Sc2ccc(Cl)cc21` (configuration not stated), the growth is 91.8% (inactive).
As for `COc1c(Cl)cc(Cl)cc1Cl`, the growth was 121% (inactive).
The same measure, in the same setting: the figure for `Cc1cc(Nc2nc(N3CCOCC3)nc3ccccc23)n[nH]1` is 88.7% (inactive); for `COc1ccc(C2CC(=O)Nc3c2c(C)nn3-c2nc3ccccc3[nH]2)cc1` (configuration not stated) it is 112% (inactive).
For the compound `COc1cc(-c2cc(-c3nc4ccc(Cl)cc4[nH]3)[nH]n2)cc(OC)c1OC`, the growth was 97.3% (inactive).
`Cc1noc(C)c1-c1cc(O)cc(C(O)c2ccccc2)c1` (configuration not stated): the growth was 73.3% (inactive).
Regarding `COc1ccc(-c2nc(Nc3cc(C)[nH]n3)c3ccccc3n2)cc1`, the growth is 59.8% (inactive).
On the same count and under the same terms, the value for `Cc1cc(Nc2nc(-c3cccnc3)nc3ccccc23)n[nH]1` was 65.9% (inactive).
Consider `CC#Cc1nc2ccccc2c(=O)[nH]1`, for which the growth was 76.4% (inactive).
Same read-out and setting: the figure for `O=C(Nc1ccc(F)cc1)Nc1ccc(CCO)cc1` is 114% (inactive); for `COc1cc(C2C(C(=O)c3cccs3)=C(O)C(=O)N2CCN2CCOCC2)cc(OC)c1OC` (configuration not stated) it is 108% (inactive).
Same read-out and setting: the value for `NCc1cn2cc(Cl)sc2n1` was 98% (inactive); that for `CCCCCCCCCCCCN1CCCC(C)C1` (configuration not stated) was 88.2% (inactive).
Regarding `O=c1c2cccc3c(Nc4ccccn4)ccc(c32)c2nc3ccccc3n12`, the growth was 83.3% (inactive).
Same read-out and setting: the value for `Cc1ccc(S(=O)(=O)N(CCc2ccc(Cl)cc2)S(=O)(=O)c2ccc(C)cc2)cc1` was 106% (inactive); that for `CNC(=S)N/N=C/CSC/C=N/NC(=S)NC` was 89.8% (inactive); that for `COc1ccc(-c2c(C)noc2-c2ccc(O)cc2O)cc1` was 112% (inactive).

The subject of the next experiment is OVCAR-4 ovarian. The description is as above. The following applies: 10 µM unless noted.
For `Nc1cc2nc3ccccc3sc-2cc1=O`, the growth is 73.3% (inactive).
Same read-out and setting: the figure for `C#Cc1nc(Nc2cc(C)[nH]n2)c2ccccc2n1` is -55.2% (active); for `CCOC(=O)c1nc(Nc2cc(C)[nH]n2)c2ccccc2n1` it is 82.5% (inactive); for `O=C(/C=C/c1ccc(Cl)cc1)/C=C/c1cc2ccccc2[nH]c1=O` it is 84.1% (inactive).
The same measure, in the same setting: the figure for `CCOC(=O)c1ccc2c(c1)nc(/C=C/c1ccc(Cl)cc1)n2-c1cc(C(C)(C)C)[nH]n1` is 38.3% (inactive); for `CC(=O)OCC(=O)C1CCC=CC1OC(C)=O` (configuration not stated) it is 94.4% (inactive); for `COc1cc(C2CC(=O)c3c(C)nn(-c4nc5ccccc5[nH]4)c3C2)cc(OC)c1OC` (configuration not stated) it is -35.4% (active).
Same read-out and setting: the figure for `CC1(C)OCC2OC3(C(=O)O)OC(C)(C)OC3C2O1` (configuration not stated) is 118% (inactive).
Regarding `COc1ccc(C(=O)c2sc3nc(-c4ccccc4OC)ccc3c2N)cc1OC`, the growth is 61.5% (inactive).
`COc1ccc(C(=O)c2sc3nc4c(cc3c2N)CCCC4)cc1OC`: the growth is 60.7% (inactive).
On the same count and under the same terms, the value for `Cc1ccc2c(NCCCN(C)C)c3c(C)nn(C)c3nc2c1` was 28.7% (inactive); that for `Cc1ccc(NC(=O)c2sc3nc4c(cc3c2N)C(=O)CCC4)cc1C` was 76% (inactive); that for `COc1c(C2CC(=O)Nc3c2cnn3Cc2ccco2)cc2c(c1OC)OCO2` (configuration not stated) was 39.2% (inactive).
Still for that read-out and setting: the figure for `Cc1ccn2c(-c3csc(Nc4cccc(O)c4)n3)c(C)nc2c1` is 36.7% (inactive); for `NC(CC(=O)O)C(=O)OCc1ccccc1` (configuration not stated) it is 89.6% (inactive); for `O=C1Nc2ccc(Br)cc2C12CC(c1ccccc1)=NN2` (configuration not stated) it is 67.5% (inactive).
With `Cc1cc(Nc2nc(N3CCNCC3)nc3ccccc23)n[nH]1`, the growth was 96.2% (inactive).
The same measure, in the same setting: the figure for `CCc1ccccc1NC(=O)c1sc2nc3c(cc2c1N)C(=O)CCC3` is 60.9% (inactive); for `CCOC(=O)N1CCN(c2nc(Nc3cc(C)[nH]n3)c3ccccc3n2)CC1` it is 49.5% (inactive).
Still for that read-out and setting: the value for `CN1CCCCC1CCN1c2ccccc2Sc2ccc(Cl)cc21` (configuration not stated) was 57.1% (inactive); that for `Cc1cc(Nc2nc(N3CCOCC3)nc3ccccc23)n[nH]1` was 52.5% (inactive).
With `COc1ccc(C2CC(=O)Nc3c2c(C)nn3-c2nc3ccccc3[nH]2)cc1` (configuration not stated), the growth was 121% (inactive).
On the same count and under the same terms, the value for `COc1cc(-c2cc(-c3nc4ccc(Cl)cc4[nH]3)[nH]n2)cc(OC)c1OC` was 32.2% (inactive); that for `Cc1noc(C)c1-c1cc(O)cc(C(O)c2ccccc2)c1` (configuration not stated) was 32.5% (inactive).
Regarding `COc1ccc(-c2nc(Nc3cc(C)[nH]n3)c3ccccc3n2)cc1`, the growth is 60.1% (inactive).
On the same count and under the same terms, the value for `Cc1cc(Nc2nc(-c3cccnc3)nc3ccccc23)n[nH]1` was 60.8% (inactive); that for `CC#Cc1nc2ccccc2c(=O)[nH]1` was 18.4% (inactive); that for `O=C(Nc1ccc(F)cc1)Nc1ccc(CCO)cc1` was 97.6% (inactive).
Still for that read-out and setting: the figure for `CCCCNC(=O)NS(=O)(=O)c1ccc(N2N=C(c3cc(C)ccc3C)CC2c2cc(OC)c(OC)c(OC)c2)cc1` (configuration not stated) is 77.7% (inactive); for `COc1cc(C2C(C(=O)c3cccs3)=C(O)C(=O)N2CCN2CCOCC2)cc(OC)c1OC` (configuration not stated) it is 110% (inactive).
Still for that read-out and setting: the figure for `NCc1cn2cc(Cl)sc2n1` is 100% (inactive); for `CCCCCCCCCCCCN1CCCC(C)C1` (configuration not stated) it is 68% (inactive); for `O=c1c2cccc3c(Nc4ccccn4)ccc(c32)c2nc3ccccc3n12` it is 69.1% (inactive).
On to `Cc1ccc(S(=O)(=O)N(CCc2ccc(Cl)cc2)S(=O)(=O)c2ccc(C)cc2)cc1`, for which the growth was 86.5% (inactive).
Still for that read-out and setting: the value for `O=C(N/N=C/c1ccc(O)cc1O)c1cccnc1` was 32.6% (inactive); that for `CNC(=S)N/N=C/CSC/C=N/NC(=S)NC` was 76.1% (inactive).
On the same count and under the same terms, the figure for `COc1ccc(-c2c(C)noc2-c2ccc(O)cc2O)cc1` is 76.4% (inactive).

For the origin of these results see PubChem BioAssay (NCI).
